From PubChem BioAssay
MCL1-BIM inh = disrupts human MCL1 binding to BIM-BH3 peptide | 0.68% of 320,000 active | GST-MCL1 / FITC-Bim-BH3 fluorescence polarization | Q07820 | inhibition, % at 10.9 µM | AID 2057;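 active = inhibition above the mean inhibition of all tested compounds plus 3 SD, set per campaign, cut at about 40% in these data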;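 note: higher means more loss of mP so more displacement of Bim peptide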
IDE inh = inhibitors of human insulin-degrading enzyme in cells; HEK cells, FAbetaB cleavage, fluorescence polarization; inhibition, % at 5.59 µM; 0.41% of 320,000 active;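 active = percent inhibition above the average of all tested compounds plus 3 SD, set per screening campaign, cut at about 16% in these data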;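 note: IDE supplied by intact live HEK cells; FP after avidin binding of uncleaved biotin substrate so inhibition keeps polarization high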
Target sequence (P14735 whole entry, looked up): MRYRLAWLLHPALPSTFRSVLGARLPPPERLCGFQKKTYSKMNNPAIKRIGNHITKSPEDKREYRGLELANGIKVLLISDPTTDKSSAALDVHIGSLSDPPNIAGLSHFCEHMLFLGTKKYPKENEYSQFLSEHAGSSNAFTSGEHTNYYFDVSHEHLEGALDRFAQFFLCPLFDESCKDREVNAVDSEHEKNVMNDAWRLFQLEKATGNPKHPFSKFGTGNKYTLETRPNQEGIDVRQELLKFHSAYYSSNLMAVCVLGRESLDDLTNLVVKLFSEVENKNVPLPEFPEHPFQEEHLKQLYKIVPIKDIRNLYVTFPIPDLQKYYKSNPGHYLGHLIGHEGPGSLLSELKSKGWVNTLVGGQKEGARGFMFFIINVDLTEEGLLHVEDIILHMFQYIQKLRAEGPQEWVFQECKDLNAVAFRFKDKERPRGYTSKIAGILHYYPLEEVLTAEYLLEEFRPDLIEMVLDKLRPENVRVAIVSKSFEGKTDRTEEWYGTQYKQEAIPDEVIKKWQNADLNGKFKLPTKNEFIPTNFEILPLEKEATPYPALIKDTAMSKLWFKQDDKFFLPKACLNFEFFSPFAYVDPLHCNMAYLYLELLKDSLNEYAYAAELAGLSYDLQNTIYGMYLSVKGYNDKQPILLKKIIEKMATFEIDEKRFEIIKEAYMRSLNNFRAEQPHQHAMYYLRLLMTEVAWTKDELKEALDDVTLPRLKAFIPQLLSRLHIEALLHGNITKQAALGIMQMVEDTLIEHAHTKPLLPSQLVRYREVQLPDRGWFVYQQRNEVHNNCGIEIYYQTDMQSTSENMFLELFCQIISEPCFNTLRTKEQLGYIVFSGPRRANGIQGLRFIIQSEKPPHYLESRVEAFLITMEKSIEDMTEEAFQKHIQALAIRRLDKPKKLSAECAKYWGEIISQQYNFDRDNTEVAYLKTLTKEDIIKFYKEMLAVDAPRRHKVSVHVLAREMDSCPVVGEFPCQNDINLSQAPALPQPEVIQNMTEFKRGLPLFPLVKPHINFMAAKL
IDE act = activators of human insulin-degrading enzyme in cells. P14735. HEK cells, FAbeta-B cleavage, fluorescence polarization; 0% vehicle, 100% cell-free pure enzyme wells. activation, % at 5.96 µM. 0.073% of 340,000 active. AID 493087;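 active = activation above the mean of all tested compounds plus 3 SD, set per screening campaign, cut at about 17% in these data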
BCLXL inh = Bcl-xL (human) inhibition; Q07817; GST-Bcl-xL / FITC-Bim BH3 peptide fluorescence polarization; inhibition, % at 10.9 µM; 0.7% of 320,000 active; AID 2129;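 active = inhibition above the mean of all tested compounds plus 3 SD, cutoff set per campaign, cut at about 30% in these data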;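 note: inhibitors lower millipolarization by displacing the labeled peptide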
GLD-1 RNA inh = GLD-1-TGE RNA interaction inhibition (C. elegans); Q17339; purified GLD-1 + fluorescein TGE RNA, fluorescence polarization; inhibition, % at 5.96 µM; 0.44% of 320,000 active;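 active = percent inhibition above a per-plate cutoff, the plate mean of test compounds plus 3 SD, cut at about 30% in these data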
MEX-5 binding = C. elegans MEX-5 TCR-2 RNA binding activity. Q9XUB2. MEX-5/FITC-TCR2 RNA binding, fluorescence polarization; active compounds read low. activity score (negative = inhibition of binding), % at 10 µM. 0.38% of 300,000 active. AID 1832;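 active = inhibition past about -25% in most replicates, and total fluorescence under double the plate's negative control median, limit read from the data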
IDE cell inh cf = confirmation of human insulin-degrading enzyme inhibitors in cells; AID 435028; 51% of 1,200 active; shares compounds with IDE inh; HEK cells, FAbetaB cleavage, fluorescence polarization; inhibition, % at 5.59 µM;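 active = mean inhibition across triplicate wells above the cutoff set by the earlier primary insulin-degrading enzyme screen, cut at about 16% in these data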
HEK293 tox = HEK cell cytotoxicity, counter-screen for IDE inhibitors | shares compounds with IDE inh | HEK293 cytotoxicity, ATP luminescence | inhibition, % at 5.59 µM | 28% of 1,200 active | AID 449730; in the data active = inhibition above about 22%
Of the large screens only hits and unclear results are named; the others gave an inactive call (follow-up assays come after a bar, where shown). Shown are actives, neighbours in structure and some others; about 1.5% of the full set was active somewhere.

Cc1ccc(C(=O)N/N=C\c2ccc(Br)o2)o1	none
O=C(Nc1cc(Cl)ccc1Cl)C1Cc2ccccc2O/C1=N\O (stereo not given)	none (no result: MCL1-BIM inh, IDE inh, BCLXL inh, GLD-1 RNA inh)
COCCn1c(SCC(=O)Nc2c(C)n(C)n(-c3ccccc3)c2=O)nc2ccccc2c1=O	none (no result: MEX-5 binding)
CCCCCCc1cc2cc(C(=O)OCC)c(=O)oc2cc1O	none
COc1ccc2[nH]c3c(N4CCc5ccccc5C4)ncnc3c2c1	IDE inh 20.4 | IDE cell inh cf inactive | HEK293 tox 72.7
COc1cc(/C=N/N2C(=O)CSC2=S)ccc1O	IDE inh 26 | IDE cell inh cf 44 | HEK293 tox inactive
CCOc1ccc(Br)cc1S(=O)(=O)Nc1ccc(NC(=O)c2ccccc2F)cc1	none
O=S(=O)(c1ccc(SCc2cccc(Cl)c2)nc1)N1CCCC1	IDE inh 16.5 (no result: MEX-5 binding) | IDE cell inh cf 17.9 | HEK293 tox inactive
CC(CC(=O)O)CC(=O)N1CCN(S(=O)(=O)c2cccs2)CC1 (stereo not given)	IDE inh 20.2 | IDE cell inh cf inactive | HEK293 tox inactive
Cc1c(Cl)cccc1Nc1nc(NCCO)c2ccccc2n1	none
CC(NC(=O)c1ccccc1F)C1CC1 (stereo not given)	none
Cc1ccc2nc(-c3ccc(SCC(=O)N4CCc5ccccc54)nc3)[nH]c2c1	IDE inh 26 | IDE cell inh cf inactive | HEK293 tox inactive
Cc1ccc(N=C2NC(=O)/C(=C/c3cn(C)c4ccccc34)S2)cc1C	IDE inh 18.8 (no result: MEX-5 binding) | IDE cell inh cf 52.1 | HEK293 tox inactive
COc1cccc(-c2nn(C)c3sc(C(=O)Nc4ccc5c(c4)OCCO5)cc23)c1	IDE inh 24.9 | IDE cell inh cf inactive | HEK293 tox inactive
CCCN1C(=O)/C(=C/c2ccc(N3CCCC3)c(C)c2)NC1=S	IDE inh 95 | IDE cell inh cf 128 | HEK293 tox 27
O=C(COC(=O)CCNS(=O)(=O)c1ccccc1)NC(=O)Cc1ccccc1	none (no result: MEX-5 binding)
CC1(C)Nc2ccccc2C(=O)N1c1ccccc1	none
Cn1c(N)c(C(=O)COC(=O)CSc2ccc3ccccc3c2)c(=O)n(C)c1=O	IDE inh 17.6 | IDE cell inh cf inactive | HEK293 tox inactive
Cc1ccccc1NC(=O)/C(C#N)=C\c1cccnc1	none
COC(=O)c1cnc(N)s1	none (no result: MCL1-BIM inh, IDE inh, BCLXL inh, GLD-1 RNA inh, MEX-5 binding)
COc1ccc(/C=C2\C(=O)NC(=S)N2C(=O)c2ccc(F)cc2)cc1	IDE inh 37.4 | IDE cell inh cf 58.6 | HEK293 tox inactive
Cc1ccc2c(c1)N(C(=O)CCC(=O)NCCCN1CCOCC1)CCO2	none
CCOc1ccc2nc(SCC3CC3(Cl)Cl)[nH]c2c1 (stereo not given)	IDE inh 16.2 | IDE cell inh cf inactive | HEK293 tox 29.5
CCOc1cc(-c2nc3n(c(=O)c2C#N)CCS3)ccc1O	IDE inh 25 | IDE cell inh cf 41 | HEK293 tox inactive
CCCCn1c(N)c(N(CCOC)C(=O)c2ccc(S(=O)(=O)N3CCCCCC3)cc2)c(=O)[nH]c1=O	none
Cc1ccc(/C=C/C(=O)OCC(=O)c2ccc3c(c2)NC(=O)CO3)o1	none (no result: MCL1-BIM inh, BCLXL inh, MEX-5 binding)
Cc1c(C(=O)C(=O)N2CC=C(c3ccccc3)CC2)c2ccccc2n1C	IDE inh 16.1 | IDE cell inh cf inactive | HEK293 tox 54.6
CCOC(=O)N1CCN(c2ncnc3c2[nH]c2ccc(F)cc23)CC1	IDE inh 61.9 | IDE cell inh cf 52.3 | HEK293 tox 58.5
COc1cc(/C=C2\SC(=Nc3ccc(O)cc3)NC2=O)cc(OC)c1O	IDE inh 128.2 | IDE cell inh cf 152.2 | HEK293 tox inactive
Cc1c(N2C(=O)c3cccc4cccc(c34)C2=O)c(=O)n(-c2ccccc2)n1C	none
CCOC(=O)N1CCN(c2ncnc3c2[nH]c2ccc(OC)cc23)CC1	IDE inh 41.1 | IDE cell inh cf 26.2 | HEK293 tox inactive
CC(=O)Oc1ccc(/C=C2/SC(=S)N(Cc3ccccc3)C2=O)cc1	IDE inh 16.2 | IDE cell inh cf 77.7 | HEK293 tox inactive
C=CCN1C(=O)/C(=C2/Sc3ccc(OC)cc3N2C)SC1=Nc1ccc(OC)cc1	none (no result: IDE act)
COc1ccc(-c2nc(CS(=O)CC(=O)NCCCN3CCOCC3)c(C)o2)cc1OC (stereo not given)	none
CCn1c(SCC(=O)Nc2nc(-c3ccc(C)cc3)cs2)nnc1-c1ccccc1	IDE inh 16.2 | IDE cell inh cf inactive | HEK293 tox inactive
COc1ccc(N(CC(=O)N2CCN(c3ccc(Cl)cc3)CC2)S(=O)(=O)c2c(C)n[nH]c2C)cc1	IDE inh 18 | IDE cell inh cf inactive | HEK293 tox inactive
C=CCn1c(COc2cccc(C)c2C)nnc1SCC(=O)N1CCN(c2ccccc2)CC1	IDE inh 26.9 | IDE cell inh cf inactive | HEK293 tox 38.0
N#Cc1c(SCc2ccc(Cl)cc2)sc(C(=O)c2ccccc2)c1N	none (no result: MEX-5 binding)
COc1ccc(C(=O)Nc2cccc(C)c2)cc1	none
O=C(CCC1N=C2c3ccccc3N=C(SCc3cccc(Cl)c3)N2C1=O)NCc1ccco1 (stereo not given)	none
Cn1ccnc1SCC(=O)Nc1ccc(Br)cc1C(F)(F)F	none
COCCCNC(=O)C[C@H]1C[C@H](C(=O)N2CCCCC2)[C@@]2(C)c3[nH]c4cc(-c5ccco5)ccc4c3CCN2C1=O	none (no result: MCL1-BIM inh, IDE inh, BCLXL inh, GLD-1 RNA inh, MEX-5 binding)
O=c1c2[nH]c3ccc(Br)cc3c2ncn1CCCn1ccnc1	IDE inh 21.1 | IDE cell inh cf inactive | HEK293 tox inactive
Oc1cccc2ccc(Nc3ccccn3)nc12	IDE inh 25 | IDE cell inh cf inactive | HEK293 tox 45
COC(=O)Sc1nc(N2CCOCC2)c2c(c1C#N)CC(C)(C)OC2	none
Nc1nccnc1C(=O)OCC(=O)NCCc1ccc(Cl)cc1	none (no result: MEX-5 binding)
COCCNC(=O)c1cc2c(=O)n3cccc(C)c3nc2n(Cc2ccncc2)c1=N	none
NC(=S)N/N=C\c1ccc(-c2cccc(Cl)c2Cl)o1	IDE inh 26.6 | IDE cell inh cf inactive | HEK293 tox 28.5
CCC(OC(=O)c1nsc(Cl)c1Cl)C(=O)NC(C)(C)CC (stereo not given)	none
COc1ccc(/C=C2/CCCC(C(=O)C(F)(F)F)=C2O)cc1OC	none
CC(=Nc1ccc(C)cc1)c1sc2ccccc2c1O	IDE inh 25.1 | IDE cell inh cf 44.5 | HEK293 tox inactive
N#Cc1c2c(c[nH]c1=O)CCN2Cc1ccccc1	IDE inh 16.3 | IDE cell inh cf inactive | HEK293 tox inactive
